This is an account of results in article PMC4336329 (PLoS ONE, 2015).

The whole screen tested about 310,000 compounds, of which about 14,000 (4.5%) showed an effect of 50% or more. The effect is printed as a negative number. The sample as a whole holds a higher share of strong results than the screen did.
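Further: peak tail current of the secondary pulse compared with the same well before compound.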

human ether-à-go-go-related gene (hERG) potassium channel, sequence (Q12809 whole entry, looked up): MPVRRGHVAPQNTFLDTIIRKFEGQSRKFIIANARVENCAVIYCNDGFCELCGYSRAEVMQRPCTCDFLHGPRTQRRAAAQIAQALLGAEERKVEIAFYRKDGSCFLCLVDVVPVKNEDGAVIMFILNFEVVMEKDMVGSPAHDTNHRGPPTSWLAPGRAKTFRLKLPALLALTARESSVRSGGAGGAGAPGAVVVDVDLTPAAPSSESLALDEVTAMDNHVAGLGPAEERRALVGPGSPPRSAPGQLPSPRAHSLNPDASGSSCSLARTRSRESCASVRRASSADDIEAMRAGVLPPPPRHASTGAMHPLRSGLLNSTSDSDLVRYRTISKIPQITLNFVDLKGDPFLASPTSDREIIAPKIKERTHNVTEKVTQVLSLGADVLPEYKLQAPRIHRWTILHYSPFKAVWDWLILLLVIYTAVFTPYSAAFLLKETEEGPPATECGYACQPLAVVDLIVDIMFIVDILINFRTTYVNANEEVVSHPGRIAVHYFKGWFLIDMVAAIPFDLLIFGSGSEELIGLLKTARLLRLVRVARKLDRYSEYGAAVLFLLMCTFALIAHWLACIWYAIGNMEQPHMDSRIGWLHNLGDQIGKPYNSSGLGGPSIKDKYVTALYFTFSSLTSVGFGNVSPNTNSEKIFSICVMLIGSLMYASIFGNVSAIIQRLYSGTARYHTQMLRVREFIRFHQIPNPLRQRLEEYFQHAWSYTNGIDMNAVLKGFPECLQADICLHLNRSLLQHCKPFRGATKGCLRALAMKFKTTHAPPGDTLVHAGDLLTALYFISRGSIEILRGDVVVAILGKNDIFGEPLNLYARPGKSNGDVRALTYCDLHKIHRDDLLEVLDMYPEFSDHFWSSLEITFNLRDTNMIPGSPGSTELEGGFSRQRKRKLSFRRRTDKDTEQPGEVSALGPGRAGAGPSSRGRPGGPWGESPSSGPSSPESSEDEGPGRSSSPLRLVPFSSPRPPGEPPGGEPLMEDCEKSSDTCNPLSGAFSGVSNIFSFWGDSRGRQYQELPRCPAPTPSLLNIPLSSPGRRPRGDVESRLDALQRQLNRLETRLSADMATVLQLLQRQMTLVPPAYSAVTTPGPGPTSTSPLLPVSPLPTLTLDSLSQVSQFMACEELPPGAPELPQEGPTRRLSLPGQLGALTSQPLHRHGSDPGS

The experiment concerns the target human ether-à-go-go-related gene (hERG) potassium channel (human, UniProt Q12809). Briefly: primary screen, population patch clamp on CHO cells stably expressing hERG; higher = less effect of the substance.
For `CCOc1cc(/C=N/NC(=O)N/N=C/c2ccc(O)c(OCC)c2)ccc1O`, the “hERG current change (%, negative = inhibition) at 10uM” value is recorded as -10.1%.
The same measure for `CC(=O)Nc1cccc(C(=O)Nc2ccccc2N2CCOCC2)c1`: -0.962%.
The same measure for `Nc1nc(SCC(=O)NCCCN2CCOCC2)nc2sc3c(c12)CCC3`: -9.2%.
Consider `CCC(C)NC(=O)CN(C1CCCCC1)S(C)(=O)=O` (stereo not drawn), for which the “hERG current change (%, negative = inhibition) at 10uM” value is 9.11%.
Under `O=c1[nH]c(=O)n(-c2ccccc2F)c(O)c1C=NCCC1=CCCCC1` stands 25.6%; under `CCOc1ccccc1N(C)C(=O)c1sc2ncn(CC(=O)N3CCCCC3C)c(=O)c2c1C` (stereo not drawn), 6.44%.
In the case of `Nc1nc(CN2CCN(c3cccc(Cl)c3)CC2)nc(N2CCCc3ccccc32)n1`, the “hERG current change (%, negative = inhibition) at 10uM” value is reported as -6.96%.
Under `Cc1cccc(NCC(=O)N/N=C\c2cccc(Oc3ccccc3)c2)c1` stands 20.1%.
Under `CC1=Nc2ccccc2N=C(NC(=O)/C=C/C(=O)O)C1c1ccccc1` (stereo not drawn) stands 2.53%; under `Cc1c(Cl)cccc1N=C1SCCN1C(=O)CN1C(=O)NC2(CCCC2)C1=O`, -16.5%; under `COC(=O)COc1ccc(/C=C2\SC(=O)N(CC(=O)Nc3ccccc3F)C2=O)cc1`, 14%.
The same measure for `COc1cc2c(c3oc(=O)cc(CC(=O)O)c13)CCC(C)(C)O2`: -5.45%.
As for `CCOC(=O)N1CCN(c2c(N3CC=C(c4ccccc4)CC3)c(=O)c2=O)CC1`, the “hERG current change (%, negative = inhibition) at 10uM” value is reported as -51.9%.
The same measure for `Br.COc1ccc(N=C/C=C2/C=C(c3ccccc3)OC(C)(C)O2)cc1`: -49.1%; for `O=C(Nc1ccncc1)c1cc(S(=O)(=O)N2CCOCC2)ccc1Cl`: -46.6%.
Under `O=c1c2c3c(sc2nc2n1N=C(c1cccs1)CS2)CCCC3` stands 5.12%.
Under `CCN(CC)CCN(C(=O)c1cc2ccccc2cc1OC)c1nc2ccc(OC)cc2s1.Cl` stands -13.4%; under `Cc1nc2ccc(S(=O)(=O)N(C)CC(=O)N3CCc4ccccc4C3)cc2s1`, -53.2%; under `COc1ccc(NC(=O)COc2ccc(-c3nn(C)c(=O)c4ccccc34)cc2)cc1`, 18.2%.
As for `COc1ccc(NC(=O)C2=CC(c3ccco3)=NS(=O)(=O)N2C)cc1`, the “hERG current change (%, negative = inhibition) at 10uM” value turned out to be 0.0772%.
The same measure for `CCCCCc1ccc(OCCC[n+]2ccccc2)c(CCCCC)c1.[Cl-]`: -75.7%; for `CCCSc1nnc(CNS(=O)(=O)c2ccc(C)cc2)n1C`: 8.4%.
The same measure for `CC(=O)Nc1ccc(S(=O)(=O)N2CCN(c3nc(NC4CCCC4)c4ccccc4n3)CC2)cc1`: -75.8%; for `CC1(C)Cc2c(cnn2-c2cccc(F)c2)C(NC(=O)c2csnn2)C1` (stereo not drawn): -78.3%; for `COC(=O)Cc1[nH]n(-c2nc3ccccc3s2)c(=O)c1C(C)=Nc1ccc(C)cc1`: 5.94%.
The same measure for `CCOCCCNC(=O)C(c1ccc(OC)cc1)N(Cc1ccc2c(c1)OCO2)C(=O)CNC(C)=O` (stereo not drawn): 15.3%.
Regarding `COc1ccc(-n2c(COc3ccccc3)nnc2SCc2ccc(C#N)cc2)cc1`, the “hERG current change (%, negative = inhibition) at 10uM” value is recorded as -39.4%.
